# Measured values published in PubChem BioAssay AID686979 (National Center for Advancing Translational Sciences (NCATS), 2013).
# “And” between values parts separate entries of the source, which are not always exact repeats. Equal values may be shown once. Screen size: about 420,000 compounds; about 50,000 (12%) were called active. Roughly 26% stayed inconclusive and do not appear here. The call rests on the fitted dose curve; in most records, active means well fitted inhibition curve with a large enough effect; inconclusive means small, poorly fitted or top-dose-only effect; inactive means flat fitted curve, though single readings scatter. What follows is part of a selection rich in actives, with near analogues and random picks from the rest.
# Experiment: qHTS for Inhibitors of human tyrosyl-DNA phosphodiesterase 1 (TDP1): qHTS in cells in presence of CPT; further: nearly all actives have a fitted effect of over 55% in size
# Conditions: chicken DT40 Tdp1-/-;hTDP1 cells + 20 nM CPT, ATP luminescence, 48 h; series mostly up to 46.2 µM; activity change, negative = growth inhibition: at the top concentration
# Procedure, shortened: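 Cell growth measured by CellTiter-Glo luminescence after a minimum 48 h, 37 C compound exposure with 20 nM CPT in Tdp1-knockout DT40 cells stably expressing hTDP1, seeded 400/well; qHTS titration format.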
# On the % scale 0 is the no-effect control and ±100 the full control effect; potency means the concentration at half of the fitted maximal effect.
Structure (SMILES),"activity change, negative = growth inhibition",Potency
CCNC(=O)C1(C)CCN(Cc2ccc(C(=O)OCC)o2)C1 (stereo unspecified),-13.1% (inactive),
CC(C)CC(=O)N1CCN(Cc2cccc(Cl)c2)CC1,-20.1% (inactive),
CC1Cc2ccccc2N1CC(=O)Nc1ccc(S(N)(=O)=O)cc1 (stereo unspecified),-8.99% (inactive),
COc1ccccc1NC(=O)C(CC(=O)O)Cc1cc(C)cc(C)c1 (stereo unspecified),-8.16% (inactive),
Cc1nc(Cl)cc(N/N=C/c2ccccc2)n1,-13% (inactive),
O=C(O)CSc1nccc2ccccc12,-1.02% (inactive),
CSc1nnc(C2CCCN(CC(=O)Nc3ccccc3N3CCOCC3)C2)n1C(C)C (stereo unspecified),-20% (inactive),
CSCCC(NC(=O)COc1ccccc1)C(=O)N1CCN(c2cccc(C(F)(F)F)c2)CC1 (stereo unspecified),,16.4 µM (active)
C[C@@H]1NS(=O)(=O)c2cc(Cl)ccc2O[C@@H]1c1ccccc1,-1.11% (inactive),
COc1cccc(N2C(=O)CC(N3CCc4ccccc4C3)C2=O)c1 (stereo unspecified),-2.6% (inactive),
COc1cccc(NC(=O)C2CCCN(c3ncnc4c3nc3n4CCCCC3)C2)c1 (stereo unspecified),,20.6 µM (active)
O=C(CO/N=C/c1ccccc1O)NNC(=O)c1ccccc1Cl,,0.461 µM (active)
CCOC(=O)CSC1=Nc2ccccc2C2=NC(CCC(=O)NCc3ccc(F)cc3)C(=O)N12 (stereo unspecified),-21.9% (inactive),
CCOC(=O)c1c(NC(=O)COC(=O)c2ccc(S(=O)(=O)C(F)F)cc2)sc(C(=O)N(C)C)c1C,-14.4% (inactive),
NS(=O)(=O)c1ccc(NC(=O)COc2ccc(S(=O)(=O)NC3CCCCC3)cc2)cc1,-27.9% (inactive),
COc1cccc(C(NC(C)=O)c2nc(-c3cnc4ccccc4c3)cs2)c1 (stereo unspecified),-3% (inactive),
COc1ccc(C(=O)OC(C)C(=O)NC2CCCC2)cc1S(=O)(=O)N1CCOCC1 (stereo unspecified),-15.1% (inactive),
CCOc1ccc(NC(=O)CN(C)C(=O)CSc2ccccc2)cc1OCC,-19.4% (inactive),
O=C(Cn1nnc(N2CCCCC2)n1)c1ccc(Cl)c(Cl)c1,-16% (inactive),
CN(C)c1ccc(CNC23CN4CN(CN(C4)C2)C3)cc1,,8.2 µM (active)
Cc1[nH]c2ccccc2c1C(=O)CSCC(=O)O,-19.6% (inactive),
COCCNC(=O)c1ccc(-n2c(SCc3cccnc3)nc3ccccc3c2=O)cc1,2.47% (inactive),
CCC(C)NC(=O)c1ccc(N2CCC3(CC2)OCCO3)c([N+](=O)[O-])c1 (stereo unspecified),-25.4% (inactive),
Cc1sc2ncnc(N3CCC(C(=O)NNC(=O)c4ccc(F)cc4)CC3)c2c1C,,18.4 µM (active)
COc1ccc(OC)c(C(=O)NC2CCCc3c2cnn3-c2cc(C)cc(C)c2)c1 (stereo unspecified),,29.1 µM (active)
O=c1ccc2c(-c3ccccc3S(=O)(=O)O)c3ccc(O)c(O)c3oc-2c1O,,16.4 µM (active)

Structure (SMILES),"activity change, negative = growth inhibition",Potency
Cc1nnnn1/C(=C\c1ccccc1)C(=O)OCC(=O)N1CC2(C)CC1CC(C)(C)C2 (stereo unspecified),,13 µM (active)
Cc1ccc2nc(NC(=O)c3nc(SCc4ccccc4F)ncc3Cl)sc2c1,4.39% (inactive),
CCn1nc(C)cc1C(=O)N1CCCC(C(=O)c2cccc(OC)c2)C1 (stereo unspecified),-26.5% (inactive),
CCCn1c(=NC(C)=O)c(C(=O)OCC)cc2c(=O)n3ccccc3nc21,-16.3% (inactive),
Cc1ccc(S(=O)(=O)N2CCCC(C(=O)N3CCN(C)CC3)C2)cc1 (stereo unspecified),-6.45% (inactive),
CCSc1nsc(NC(=O)Nc2ccccc2OC)n1,-1.09% (inactive),
Cc1ccccc1N1C(=O)C2ON(c3ccccc3)C(c3ccncc3)C2C1=O (stereo unspecified),-6.73% (inactive),
CCNc1ncc2nc(CCc3ccccc3)c(=O)n(-c3ccc(OC)cc3)c2n1,9.73% (inactive),
COc1ccc(CC(N)C(=O)NC2C(O)[C@H](n3cnc4c(N(C)C)ncnc43)O[C@@H]2CO)cc1 (stereo partly specified),,17.6 µM (active)
O=C1NC(c2ccccc2)Cc2ccncc21 (stereo unspecified),-1.24% (inactive),
COc1ccc(CNC(=O)[C@H](Cc2c[nH]c3ccccc23)NC(C)=O)cc1OC,2.69% (inactive),
CCOc1ccc(CCNC(=O)COC(=O)C2CCN(S(=O)(=O)c3ccccc3)CC2)cc1OCC,1.91% (inactive),
COc1ccccc1C(=O)COC(=O)CNS(=O)(=O)c1ccc(NC(C)=O)cc1,-12.6% (inactive),
CC[C@]12c3[nH]c4ccc(Cl)cc4c3CCN1C(=O)[C@@H](CC(=O)NCCCOC)C[C@@H]2C(=O)N1CCN(C(=O)C2CC2)CC1,-25.7% (inactive),
COc1cc(/C=C2\CCCc3c2nc2ccccc2c3C(=O)O)cc(Cl)c1O,,inactive
Cc1cc(C)n2nc(C(=O)OCC(=O)N(CCC#N)c3ccc(F)cc3)nc2n1,-8.36% (inactive),
Cc1ccc(OCC(=O)NCCCNC(=O)c2cccnc2)cc1C,-10.9% (inactive),
NS(=O)(=O)c1ccc(CCNC(=O)COC(=O)COc2cccc(C(F)(F)F)c2)cc1,4.49% (inactive),
CC(C)(C)Nc1nc(-c2ccccn2)nc2ccccc12,,4.61 µM (active)
CCCN(CCC)c1ccc(C(O)c2nnc(-c3ccccc3)o2)cc1 (stereo unspecified),2.08% (inactive),
CCc1cccc(NC(=O)COC(=O)c2cc(=O)c3ccccc3o2)c1,5.89% (inactive),
CC(C)NC(=O)Nc1ccc2c(c1)C(=O)N([C@H](C)CO)C[C@H](C)[C@@H](CN(C)Cc1ccc(C(F)(F)F)cc1)OCCCC[C@@H](C)O2,,13 µM (active)
O=c1cc(-c2ccccc2)nc(N2CCCCC2)[nH]1,-25.1% (inactive),
Oc1cc(O)c2c(c1)OC(c1ccc(O)c(O)c1)C(O)C2 (stereo unspecified),-17.7% (inactive),
COc1cc(OC)c(C(=O)N2CCCC2)cc1OC,22.1% (inactive),
CCCN(CC(=O)Nc1ccccc1C)C(=O)c1ccc2[nH]c3c(c2c1)CC(C)CC3 (stereo unspecified),,20.6 µM (active)

Structure (SMILES),"activity change, negative = growth inhibition",Potency
CCOC(=O)c1ccc(NC(=O)Cn2cc(S(=O)(=O)Cc3ccccc3F)c3ccccc32)cc1,,inactive
CC1OC(OCC2OC(Oc3c(-c4ccc(O)c(O)c4)oc4cc(O)cc(O)c4c3=O)C(O)C(O)C2O)[C@@H](O)C(O)C1O (stereo partly specified),17.3% (inactive),
O=C1CCN(CCCc2ccccc2)CCN1CCO,3.81% (inactive),
Cn1nc(C(F)(F)F)c2cc(C(=O)N3CCOCC3)sc21,6.01% (inactive),
Cc1ccccc1N/N=C/c1ccc(N2CCOCC2)cc1,-18.7% (inactive),
O=C(C1=C[C@H](c2ccc(C(F)(F)F)cc2)C[C@H](OCc2ccc(CO)cc2)O1)N1CCN(Cc2ccccc2)CC1,,23.1 µM (active)
COc1cccc(-c2noc(C3CCCN(C(=O)c4ccc(F)cc4)C3)n2)c1 (stereo unspecified),12% (inactive),
COc1ccc(CN2CCCC(C(=O)N3CCCCC3)C2)cc1 (stereo unspecified),0.895% (inactive),
O=C(COC(=O)Cn1[nH]c(=O)c2ccccc2c1=O)Nc1c(Cl)cccc1C(F)(F)F,-6.62% (inactive),
NCCCNCCCCN(CCCN)/[N+]([O-])=N/O,,13.3 µM (active)
COc1ccccc1CNC(=O)COn1nnc2ccc(S(=O)(=O)N3CCOCC3)cc21,-23.6% (inactive),
COc1ccccc1C(=O)NNC(=O)c1ccc(NC(=O)c2ccccc2)cc1,-24.4% (inactive),
COc1ccc2nc(C)cc(Nc3cccc(C(=O)O)c3)c2c1,-14% (inactive),
FC(F)Oc1ccccc1C1CC(c2ccc(Br)s2)Nc2ncnn21 (stereo unspecified),,11.6 µM (active)
O=C1c2ccccc2C(Nc2ccc3c(c2)OCCO3)N1Cc1ccco1 (stereo unspecified),,20.6 µM (active)
COc1ccc(NC(=O)CSCc2ccc([N+](=O)[O-])cc2)cc1OC,-9.99% (inactive),
COc1ccc(NC(=O)NCc2ccc3c(c2)OCO3)c(OC)c1,9.94% (inactive),
COCC(C)NC(=O)CSc1nc2nn(-c3ccccc3)c(=O)c-2c2n1CCCCC2 (stereo unspecified),2.87% (inactive),
COc1ccc(CCNC(=O)c2c3c(nc4ccccc24)C(=O)N(C2CCCCC2)C3)cc1OC,,20.6 µM (active)
COc1ccc(C2NC(=O)N(C)C3=C2C(=O)N(c2ccc(C(=O)O)cc2)C3)cc1 (stereo unspecified),-7.11% (inactive),
COc1cccc(NC(=O)C(Sc2nc3ccccc3c(=O)n2CC(C)C)c2ccccc2)c1 (stereo unspecified),-22.3% (inactive),
CCOc1ccc(N(C)S(=O)(=O)c2cc(-c3cnc(C)o3)ccc2OC)cc1,,25.9 µM (active)
O=C(Nc1nnc([C@H]2C[C@H](O)[C@@H](CO)O2)s1)c1cccc(Cl)c1,-16.4% (inactive),
CCc1c(C)nc2c(-c3ccccc3)c(C)nn2c1Nc1ccc(NC(C)=O)cc1,-8.91% (inactive),
O=C(OCCOc1ccccc1F)c1cc(S(=O)(=O)N2CCOCC2)ccc1F,10% (inactive),
CC(C)c1ccc(OCC(O)CN2CCN(c3ccccn3)CC2)cc1 (stereo unspecified),,25.9 µM (active)

Structure (SMILES),"activity change, negative = growth inhibition",Potency
O=C(CSc1ncn[nH]1)N/N=C/c1ccc(F)cc1,0.0663% (inactive),
CCOC(=O)C1(Cc2cccc(OC)c2)CCN(C(C)CC(C)(C)O)CC1 (stereo unspecified),-9.64% (inactive),
CN(C(=O)COC(=O)c1nc(Cl)ccc1Cl)C1CCS(=O)(=O)C1 (stereo unspecified),4.88% (inactive),
Cc1cc2nc(-c3ccc(NC(=O)c4cc5ccccc5o4)cc3)oc2cc1C,-6.85% (inactive),
O=C(c1ccc2c(=O)n(Cc3ccco3)c(=S)[nH]c2c1)N1CCCC1,-22.9% (inactive),
COc1ccc(S(=O)(=O)NCCc2cc3ccc(C)c(C)c3[nH]c2=O)cc1,,14.6 µM (active) and 18.4 µM (active)
COc1ccc(N2C(=O)c3ccccc3NC2c2ccc(OC)c(CN3CCOCC3)c2)cc1 (stereo unspecified),-23.3% (inactive),
COc1cc([N+](=O)[O-])ccc1NC(=O)CN1CCCC1,2.13% (inactive),
O=C(/C=C/[C@H]1O[C@@H](n2cnc3c(NC(=O)c4ccccc4)ncnc32)[C@H](O)[C@@H]1O)NCc1ccccc1,-25.5% (inactive),
CCC(C(=O)N1CCN(S(=O)(=O)c2sc(C(=O)O)c(C)c2C(=O)O)CC1)c1ccccc1 (stereo unspecified),-4.51% (inactive),
CC(=O)Nc1ccc(/C=N/NC(=O)c2cccs2)cc1,-3.1% (inactive),
CCOc1ccc(N(C)S(=O)(=O)c2cnc[nH]2)cc1,0.234% (inactive),
CC(=O)NC(CC(=O)Nc1nccs1)c1ccccc1 (stereo unspecified),-13% (inactive),
CC(C)n1c(=O)[nH]c2cc(C(=O)Nc3ccccc3)ccc21,-8.55% (inactive),
CCn1ccnc1CN(C)C(=O)c1cc(COc2ccc(-n3cncn3)cc2)on1,-21.3% (inactive),
CSCC[C@H](NC(=O)OC(C)(C)C)C(=O)N/N=C/c1cc2ccc(C)cc2nc1Cl,-28.8% (inactive),
O=C(NCc1ccccc1)C1CCCN(S(=O)(=O)c2cccs2)C1 (stereo unspecified),-3.4% (inactive),
COCCn1c(C)cc(C(=O)CN2c3cccc4cccc(c34)S2(=O)=O)c1C,9.37% (inactive),
CCOc1ccc(C(=O)N2CCN(CCc3ccccn3)CC2)cc1,-1.49% (inactive),
CSc1nc2ccccc2c(=O)n1Cc1ccc(F)cc1,-1.98% (inactive),
O=C(OCc1cn(-c2ccc(Cl)c(Cl)c2)nn1)c1ccccc1Cl,-12.9% (inactive),
Cc1nccn1-c1ccc(NC(=O)[C@H]2O[C@@H](n3cnc4c(N)ncnc43)[C@H](O)[C@@H]2O)cc1,1.02% (inactive),
CN(Cc1c(F)cccc1Cl)C(=O)CNC(=O)c1ccc2c(c1)OCO2,-12.9% (inactive),
